# Source: PubChem BioAssay (National Center for Advancing Translational Sciences (NCATS))
# This is a sample that favours compounds with a hit; in the whole collection about 17% have one here.
# ATXN viability: Viability Counterscreen for Primary qHTS for Inhibitors of ATXN expression. Potency, µM (series often up to 56.7 µM), actives largely listed as cytotoxic. 400,000 compounds, 0.49% hits. S2 cells (HEK-293 line with an ATXN2-luciferase reporter) viability, CellTiter-Fluor protease fluorescence, 24 h; further: nearly all actives have a fitted effect of over 40% in size
# HepG2 tox: qHTS for Inhibitors of TGF-b: Cytotox Counterscreen | HepG2 CAGA-GFP viability, ATP luminescence, 18 h | AID 588856, 2011 | 410,000 compounds, 0.76% hits | Potency, µM (series often up to 46.1 µM), for the others: top-dose activity change, negative = cytotoxicity, most hits filed as cytotoxic
#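 HepG2 CAGA-GFP cells (1000/well, DMEM with 1% FBS) received compound, then TGF-beta at 500 pg/mL final, and were incubated 18 hours at 37 degrees C. Viability was read by CellTiter-Glo luminescence. Media-only wells were set as complete cell-killing and DMSO as no toxicity.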
# DT40 TDP1 no CPT: qHTS for Inhibitors of human tyrosyl-DNA phosphodiesterase 1 (TDP1): qHTS in cells in absence of CPT; DT40 Tdp1-/- hTDP1 cells, no CPT, ATP luminescence, 48 h; Potency, µM (doses to about 46.2 µM), for the others: at the top dose activity change, negative = growth inhibition, hits mostly inhibitors; 420,000 compounds, 15% hits; further: on the % scale 0 is the no-effect control and ±100 the full control effect; nearly all actives have a fitted effect of over 55% in size
#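 Readout: luminescence from CellTiter-Glo after 30 min in the dark at RT. Cells: DT40 Tdp1-/- with stable hTDP1, 400/well. Exposure: compounds alone, ≥48 hr, 37 °C.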
# TDP1 cell CPT: qHTS for Inhibitors of human tyrosyl-DNA phosphodiesterase 1 (TDP1): qHTS in cells in presence of CPT | chicken DT40 Tdp1-/-;hTDP1 cells + 20 nM CPT, ATP luminescence, 48 h | 420,000 compounds, 12% hits | AID 686979, 2013 | Potency, µM (top dose mostly 46.2 µM), inactives show top-dose activity change, negative = growth inhibition, usual class: inhibitors; further: on the % scale 0 is the no-effect control and ±100 the full control effect; nearly all actives have a fitted effect of over 55% in size
#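 Cell growth measured by CellTiter-Glo luminescence after a minimum 48 h, 37 C compound exposure with 20 nM CPT in Tdp1-knockout DT40 cells stably expressing hTDP1, seeded 400/well; qHTS titration format.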
# TGFb inhibitor: qHTS for Inhibitors of TGF-b; Potency, µM (series often up to 46.1 µM), without a hit: top-dose activity, negative = inhibition, most hits filed as inhibitors; 410,000 compounds, 1.2% hits; HepG2 CAGA-GFP TGF-b/SMAD3 reporter, GFP fluorescence, 18 h; TGF-beta stimulated, 500 pg/mL final; further: on the % scale 0 is the no-effect control and ±100 the full control effect; nearly all actives have a fitted effect of over 65% in size
#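 Inhibition of TGF-beta-driven CAGA-GFP reporter expression in HEPG2 cells is measured by cellular GFP fluorescence after 18 h stimulation with 500 pg/mL recombinant TGF-beta in 1% FBS medium at 37 degrees C.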
# ATXN2 expr inh: Primary qHTS for Inhibitors of ATXN expression. 360,000 compounds, 0.72% hits. HEK-293 ATXN2-luciferase reporter, luminescence, 24 h. Potency, µM (highest dose often 57 µM), for the others: top-dose activity change, negative = inhibition, hits mostly inhibitors; further: on the % scale 0 is the no-effect control and ±100 the full control effect; nearly all actives have a fitted effect of over 55% in size
#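 qHTS (up to 57 uM final) was run with 24 h compound exposure of reporter cells at 37 °C. Each well was multiplexed: SteadyGlo luminescence measured ATXN2-luciferase expression after a fluorogenic Gly-Phe-AFC viability readout (25 uM final).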
# An asterisk follows results filed as active; i = inactive; ? = inconclusive; / = not tested or not shown; [ ] = dose if it differs, or a comment. The call rests on the fitted dose curve; in most records, active means well fitted curve in the direction sought with a large enough effect; inconclusive means small, poorly fitted or top-dose-only effect, or another doubt; inactive means no such curve, though single readings can be large; an effect the other way counts as inactive or inconclusive. Potency means the concentration at half of the fitted maximal effect.
SMILES,ATXN viability,HepG2 tox,DT40 TDP1 no CPT,TDP1 cell CPT,TGFb inhibitor,ATXN2 expr inh
C(=N\c1ncnc2sccc12)/NOCc1ccccc1,i,-8%,9.2µM*,23µM*,1%,-8%
COc1ccc(-c2nnc(CSc3ncnc4sc5c(c34)CCC5)o2)cc1OC,i,-2%,10µM*,?,4%,5%
COc1ccc(C2C=C(c3ccccc3)Nc3nc(NC(=O)/C=C/c4ccccc4OC)nn32)cc1 (centres undefined),i,-23%,2.6µM*,5.8µM*,-1%,9%
CCOc1ccc(-n2c(SCC(=O)Nc3ccc(CC)cc3)nc3n[nH]c(C)c3c2=N)cc1,?,-54%,21µM*,?,?,-31%
Cc1c(Br)c(C(=O)NNC(=O)c2ccc(C(C)(C)C)cc2)nn1C,i,-4%,?,?,-9%,/
COc1cc(NC(=O)CN2CCN(c3ccccc3O)CC2)c(C)cc1[N+](=O)[O-],?,-15%,?,12µM*,?,-6%
CC(C)c1ccc(NC(=O)CSC2=Nc3ccccc3C3=NC(CCC(=O)NCc4cccs4)C(=O)N23)cc1 (centres undefined),/,-5%,26µM*,23µM*,9%,/
CC(C)(C)n1ncc2c(=O)n(Cc3cccc(Oc4ccccc4)c3)cnc21,/,-3%,/,/,-18%,/
COc1ccc(N2CCN(C(=O)CSc3nc4[nH]ncc4c(=O)n3-c3cccc4ccccc34)CC2)cc1,?,-2%,7.3µM*,6.5µM*,-3%,-14%
COc1cccc(-c2nc(NC3CCCC3)c3ccccc3n2)c1O,?,-44%,18µM*,?,?,?
O=C(Cn1cnc2ccccc21)Nc1ccc(SC(F)F)cc1,i,0%,2.3µM*,21µM*,-24%,-18%
COc1ccc(S(=O)(=O)N(CC(=O)N2CCc3ccccc3C2)c2ccc(C)cc2)cc1,i,-8%,?,?,?,-12%
CCOC(=O)c1c(S(=O)(=O)N2CCC(C(=O)Nc3ccc(C)c(Cl)c3)CC2)c(C)n(C)c1C,i,-31%,-20%,-22%,-13%,-6%
Cc1ccc(C(=O)N2CCCN(c3nc4cc5c(cc4cc3C#N)OCO5)CC2)cc1,i,-3%,15µM*,?,-21%,-28%
CC[N+](CC)(CC)CC(=O)Nc1ccc(SC(F)F)cc1,i,10%,-19%,?,2%,-25%
CC1(C(=O)NS(=O)(=O)c2ccc(Cl)cc2)CCN1C(=O)C1(c2ccccc2)CCCC1 (centres undefined),i,2%,?,?,11%,2%
COc1ccccc1N1CCN(CC(=O)c2c(C)[nH]c3ccccc23)CC1,i,-34%,?,?,-16%,-26%
CC1(C(=O)NNC(=O)C2CCCCC2)CC1(Cl)Cl (centres undefined),i,12%,7%,16%,14%,5%
COc1ccc(-c2cc(=O)oc3cc(OCC(=O)NCc4ccccn4)ccc23)cc1,i,-58%,23µM*,?,?,1%
COc1ccccc1NC(=O)c1sc(-c2ccc(Cl)cc2)cc1N,/,-40%,18µM*,?,-1%,/
CCOc1ccccc1NC(=O)CSc1nc2ccccc2c2nc(CCn3cncc3C)nn12,28µM*,-23%,23µM*,?,?,-1%
S=C(Nc1cccnc1)N1CCN(c2ccccc2Cl)CC1,i,-17%,-18%,1%,7%,-14%
CC(C)CN(C[C@H](O)[C@H](Cc1ccccc1)NC(=O)O[C@H]1CCOC1)S(=O)(=O)c1ccc(N)cc1,/,/,/,/,/,-3%
CSCCC(NS(=O)(=O)c1ccc(Cl)cc1)C(=O)OCc1c(Cl)cccc1Cl (centres undefined),i,-33%,21µM*,?,?,-31%
O=C(C#Cc1ccccc1)NCc1ccccc1F,i,-34%,?,?,?,23%
SMILES,ATXN viability,HepG2 tox,DT40 TDP1 no CPT,TDP1 cell CPT,TGFb inhibitor,ATXN2 expr inh
O=C(NCc1ccc2c(c1)OCO2)c1cc(-c2ccccc2)c(N2CCOCC2)s1,i,-9%,21µM*,?,5%,/
COc1ccc(/C=N/NC(=O)CCSc2nc3ccccc3s2)cc1,i,-21%,2.6µM*,5.8µM*,-4%,-28%
CC(C)C(=O)Nc1nc2cc3c(cc2s1)OCCO3,i,1%,15µM*,21µM*,5%,?
CSc1ccc(CN(C)C(C)C(=O)NCC2CCCCC2)cc1 (centres undefined),i,-8%,?,?,-21%,-36%
CC(=O)c1ccc(Nc2nc3ccccc3nc2NS(=O)(=O)c2cccs2)cc1,i,-17%,9.2µM*,15µM*,-5%,/
O=C(c1cccc([N+](=O)[O-])c1)N1CCN(c2ncccn2)CC1,i,-4%,-7%,2%,-5%,/
S=C(NCCCN1CCOCC1)N(Cc1ccccc1)Cc1ccccc1,i,-5%,-6%,2%,2%,-17%
COc1cccc(C(=O)OCC(=O)Nc2cc(C)on2)c1OC,i,-67%,-1%,-3%,22%,-14%
CC1C(=O)CC(c2ccccc2)N(C)C1c1ccccc1 (centres undefined),i,-2%,-27%,?,2%,-21%
O=C(Nc1nn(Cc2ccc(Cl)cc2)cc1Br)c1ccc(COc2ccccc2Cl)o1,i,-4%,26µM*,26µM*,?,-22%
COCCNC(=O)CN(C(=O)Cn1nnc2ccccc21)c1ccc(C)c(F)c1,i,-6%,1%,-2%,-7%,6%
